# Measured values as given in the supplement of paper PMC6555819.
# Tests used:
# Experiment in all cases: PBM binding z-score (relative to random genomic background probes); higher = stronger binding; sequences stand for … in GC…GCGATTGACAGCGTAGAATGAAGG
# [1] = test system: RARb homodimer (NR concentration 270 nM)
# Method in brief: (§1)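 Regression normalization was applied to scanned fluorescence from custom Agilent 4×180K protein-binding microarrays. Before scanning, arrays were incubated 1 h with ligand-free nuclear receptor dimers, and binding was detected with antibodies against each partner (one per run). Binding z-scores use the random background probes as reference.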
# [2] = test system: RARg:RXRa (NR concentration 270 nM, RXRa partner concentration 90 nM)
# Method in brief: as §1
# [3] = test system: RARg homodimer (NR concentration 270 nM)
# Method in brief: as §1
# [4] = test system: RXRa DBDmut IVT, anti-RXR (DBD mutation: RXRa K156A/R161A, NR concentration 90 nM)
# Method in brief: as §1
# [5] = test system: RXRa homodimer (NR concentration 180 nM)
# Method in brief: as §1
# [6] = test system: THRa:RXRa (NR concentration 90 nM, RXRa partner concentration 90 nM)
# Method in brief: as §1
# [7] = test system: THRa homodimer (NR concentration 90 nM)
# Method in brief: as §1
# [8] = test system: VDR:RXRa (NR concentration 270 nM, RXRa partner concentration 90 nM)
# Method in brief: as §1
# [9] = test system: VDR homodimer (NR concentration 270 nM)
# Method in brief: as §1
Sequence,PBM binding z-score [1],PBM binding z-score [2],PBM binding z-score [3],PBM binding z-score [4],PBM binding z-score [5],PBM binding z-score [6],PBM binding z-score [7],PBM binding z-score [8],PBM binding z-score [9]
AGAACGAGGGCACGCTGAGTTGATAACAGAGTAG,1.27,2.23,2.45,1.47,1.49,1.78,0.282,2.06,1.46
TTAATGAGGTTAAAGATCAGGGAACGTGGCGTCG,0.917,2.56,1.52,1.68,4.02,2.89,0.742,2.4,1.14
ACTCGGAGGACAAAGTTCAGAGCTACGCCAGTGA,2.84,3.2,2.63,2.1,1.63,1.71,-0.296,1.95,2.54
TGCATGAGGTTAAAGATCAGGGAACGTGGCGTCG,1.02,2.55,1.33,1.43,3.68,2.71,0.949,2.1,1.11
TCTTGTAGATCAACGGGAGGTTAAGAAAGATCGA,0.654,1.49,0.307,0.748,1.06,1.11,-0.165,0.477,-0.124
TCTCGGAGAACACGAAGGTCAGAGCTTTCCAGAG,2.86,1.7,1.58,0.25,1.61,1.18,-0.552,0.885,-0.097
GATACAGGGTCAAGTCCAGAGTACGCGTATTGAT,3.68,5.8,5.41,3.08,6.06,3.68,1.22,4.66,3.51
CAAACTAGGTCGAGAGGTCAAAGTCCGCTTCCCG,4.73,5.98,5.09,2.17,6.17,3.62,1.8,5.01,3.99
CTCGAAAGGTCGGTTGAGGTGAGGATACGGATAA,2.54,3.23,2.94,0.698,2.43,5.04,2.21,2.29,0.231
TCTCGGAGGACAAGAAGGTCAGAGCTTTCCAGAG,3.34,2.76,3.26,0.905,1.69,2.09,0.236,1.8,0.789
CCTTACGGGTCACTGACAGGTTAAAGCATTTGGA,3.06,6.25,5.25,1.51,5.63,2.9,-0.0327,3.75,0.937
CCTCGTTGGTCAGGAGGTCACACACCGGATATGA,4.36,5.12,4.22,0.642,4.63,3.54,2.26,3.77,2.22
CCGACTGGGGCGAAGGTTACCATACTCAGTACGA,0.751,0.697,0.405,-0.021,1.12,0.439,-0.242,0.0154,-0.459
CTAACTAGGTCAAGAGGTCAAAGTCCGCTTCCCG,5.82,8.23,7.39,2.89,8.23,4.27,2.29,6,4.55
ACATACGGGTCAACGAGGTTATAGCACGCGTATA,3.66,5.55,5.24,2.49,5.71,3.82,0.951,7.57,3.69
GTACCAAGGTGAATAGATCGTTGATGAGTAGGCG,0.231,0.664,0.719,-0.335,0.634,1.03,0.372,-0.155,-0.106
TCTAGCAGGCAAGAGGGTCACTCAAGAGGTACGG,2.42,2.15,1.93,-0.113,2.5,1.47,-0.453,2.01,0.595
AGAATGAGGTTAAGATCAGGGCAACAGAATACAT,2.23,3.86,1.76,1.17,2.78,3.57,1.44,2.23,0.984
CCTACTGGGCAATCAGGTCATTGATATCAACGTT,2.16,1.56,1.51,0.0815,1.06,3.13,2.55,2.83,1.29
ATCTCTAGGTAAAGTTCTGTGAAAGATCGATAGA,-0.0506,0.0649,0.264,0.162,-0.238,0.488,0.369,0.335,0.0394
ATTAGTTGGTCAGCTGAGGTCACACACAATTCGG,4.56,4.39,4.28,1.58,4.35,5.05,5.22,4.76,4.18
TCATATAGGTAAACAGGAGAAAGTCCGTAAGTTA,-0.0173,0.0941,0.0897,1.4,0.771,0.0424,-0.0606,0.716,0.309
GGAACGAGGGCAAGTTGATAACAGAGTTTGATGG,1.22,1.6,2.06,2.29,0.775,1.13,0.176,0.906,1.74
ATCTCTAGGAAAGACTCAGTTCAGTGAAGAACGC,0.415,-0.181,0.129,0.549,-0.107,0.203,0.155,0.436,1.33
TGAATGAGGTTAAAGATCAGGCAACGTGGCGTCG,0.653,2.44,1.16,1.02,3.63,2.71,0.312,1.88,0.286
ATACCAAGGTGATCGTCAGGTCGTTGATACTAAC,1.14,1.4,0.502,-0.0242,0.916,2.98,1.76,1.36,1.12

Sequence,PBM binding z-score [1],PBM binding z-score [2],PBM binding z-score [3],PBM binding z-score [4],PBM binding z-score [5],PBM binding z-score [6],PBM binding z-score [7],PBM binding z-score [8],PBM binding z-score [9]
TCATAGAGGTAAATGCTAGGTGAAAGTCCGATCT,0.335,0.753,0.235,0.932,0.849,1.94,0.361,0.364,-0.248
TCTTGTAGATCAATAGAGGTTAAGACAGTGCGCT,1.01,0.969,0.534,0.854,1.44,2.36,-0.216,1.7,0.0474
CCTATTGGGCCAAGGTCATTGATCAGTCAAAGCA,3.15,3.81,3.22,1.62,3.07,3.6,2.3,3.29,3.13
ATACCAAGGTGATAGTGAGGTCGTTGATACTAAC,1.84,2.12,0.961,0.897,1.84,3.3,2.49,3.69,3.15
CTAACTAGGTCATCCAGGACAGTGAATACATTGA,2.94,4.11,4.62,2.34,3.07,3.84,2.16,4.72,2.32
CTCGAAAGGTCGGTTGAGATGAGTATACGGATAA,1.74,2.2,2.5,0.887,2.01,1.72,-0.23,0.961,0.738
ATATGTAGGTTATCGGGTCATTCAGTTTGCGCAT,3.05,3.09,2.5,1.87,3.47,3.23,3.19,5,4.34
TCTAGTTGGTCAAAGGTCACACTCTCGAAATGCG,5.1,6.72,5.71,1.96,7.91,4.01,2.1,5,2.53
GTACCAAGGTGAATAGCTCGTTGATGAGTAGGCG,0.121,0.285,0.489,-0.348,0.453,1.15,0.236,-0.223,-0.63
ATCGAAAGGTCGAGGTGACTATAGAGAAAGGGAA,2.73,4.4,4.53,1.37,4.45,2.9,0.607,2.55,0.269
TTACCATGGTGAAAGGTCGTTGATGCACGCCTTG,2.03,2.17,1.04,0.434,3.19,1.64,0.0302,2.11,1.19
TGAATTAGGTTAAAGATCAGGGAACGTGGCGTCG,-0.0287,0.954,0.891,-0.199,1.58,0.806,0.0277,0.374,0.326
CGTCCAAGGTCAATGCTAGGTCAGGGAAAGCATT,4.99,7.46,6.5,3.47,5.08,4.67,3.21,4.75,2.33
ATATGTAGGTTAGCTGGGGTCAGTCAGACTAGGC,3.61,3.36,2.88,0.894,3.64,5.02,2.36,4.52,2.29
CCGAGTAGGTTATGGGGCATTCAGGCAACGGTGA,1.08,0.469,0.552,0.0295,0.728,0.503,0.317,-0.0737,-0.196
ATTCAAAGTTCATCTAGGTAACGTAAGATATGCT,3.89,5.29,5.82,4.6,4.46,3.13,0.475,4.93,4.9
CCGAGTACGTTATGGGGCATTCAGGCAACGGTGA,0.358,-0.121,-0.0152,3,-0.121,0.188,-0.521,–,1.4
TAGCCTAGCTCATGCGGGCCAGTATAGTGTCGGC,-1.08,-0.81,-0.912,-1.45,-0.694,-1.65,-1.25,-1.1,-0.887
CGTCCAAGGTCATGGTCAGTGAAAGAGACTCGAA,4.01,6.19,6.11,3.84,5.98,3.92,2.89,4.3,2.52
CCGCCTAGGTCAGGGCCAGTATAGGAGGAACGTT,2.62,2.86,3.33,-0.193,1.74,2.2,0.59,0.294,-0.22
CCTATTAGTTGACCATAATGGCAACCGAAGCTCG,0.786,0.589,0.606,0.918,0.421,0.384,0.631,0.509,1.12
CCTACTGGGCCTTTCAGAGGTCATTGATCATATG,3.64,3.43,2.71,0.749,3.84,3.04,1.36,3.36,2.8
ATCTCCAGGTAACAAGTTCAGTGAAAGAGAGGAC,2.16,1.92,1.39,0.944,1.12,1.96,1.49,2.42,3.33
AGAGCGAGGGCAATGAGTTGATAGCACGGGTGGC,0.903,1.19,1.31,1.48,0.736,0.613,-0.514,4.97,2.82
AGAATGAGCTTAAGATCAGGGAAACAGAATACAT,-0.611,-0.159,0.233,-0.641,-0.0967,-0.123,-0.875,-0.396,-0.392
CCGAGTAGGTTATGGGGCATTCACGCAACGGTGA,0.898,0.542,0.597,-0.117,0.816,0.155,-0.0267,-0.0125,0.416
